# Measurements: PMC5540273 (PLoS ONE, 2017)
# Tests used:
# [1] = system: STK33
# [2] = system: STK36
# [3] = system: TAOK1
# [4] = system: TAOK3
# [5] = system: TESK1
# [6] = system: TGFBR1
# [7] = system: T1, TIE2
# T1 construct: gene TEK
# [8] = system: TNIK
# [9] = system: TNNI3K
# [10] = system: T2, TRKA
# T2 construct: gene NTRK1
# 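Further: kd values determined as follow-up on hits from a single-replicate KINOMEscan panel screen.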
compound,measurement,setting,value
Cl.Cl.Cl.N#Cc1ccc(CCNc2nccc(-c3cccc(CN4CCNCC4)c3)n2)cc1 [GSK2137462],Kd,[1],3.9 µM
CS(=O)(=O)Cc1ccc(Nc2nccc(-c3c(-c4cccc(NC(=O)C5CCCCC5)c4)nn4ncccc34)n2)cc1 [GSK350559],Kd,[2],0.067 µM
CNCc1ccc2nc(NC(=O)c3ccc(C(C)(C)C)cc3)cn2c1,Kd,[3],> 10 µM
same,Kd,[4],> 10 µM
Cn1cncc1C(=O)NC1CCN(c2ccnc(Nc3ccc(F)cc3)n2)C1 (centres unmarked) [GSK1379717],Kd,[5],> 10 µM
COc1cccc(CNC(=O)NC2CCN(c3ccnc(Nc4ccc(F)cc4)n3)C2)c1 (centres unmarked) [GSK1379723],Kd,[5],9.8 µM
COc1ccc2cc(-c3nc(-c4ccccc4C(C)C)[nH]c3-c3ccncc3)ccc2c1 [SB-660566],Kd,[6],0.77 µM
same,Kd,[7],0.16 µM
Cc1nccc(-c2c(-c3ccc(F)cc3)ncn2CCCN2CCOCC2)n1.Cl [SB-282975],Kd,[7],> 10 µM
Nc1nccc(-c2c(-c3ccc(F)cc3)ncn2C2CCN(Cc3ccccc3)CC2)n1 [SB-219980],Kd,[8],4.1 µM
NS(=O)(=O)c1cccc(N/C=C2\C(=O)Nc3ccc(S(=O)(=O)Cc4c(Cl)cccc4Cl)cc32)c1 [GSK398099],Kd,[8],0.33 µM
O=C(Nc1n[nH]c2nc(-c3cccs3)c(Br)cc12)C1CC1 [SB-735297],Kd,[9],> 10 µM
COC(=O)C(Cc1ccccc1)NC(=O)NC1CCN(c2ccnc(Nc3ccc(F)cc3)n2)C1 (centres unmarked) [GSK1379714],Kd,[10],1.5 µM
O=C(Nc1n[nH]c2cc(-c3ccsc3)ccc12)C1CC1 [SB-732932],Kd,[10],3.1 µM
